Results taken from PubChem BioAssay AID722 (NMMLSC, 2007).
The whole screen tested about 1,300 compounds, of which about 40 (3%) were called active. The list comes from a sample in which actives are over-represented; it also holds similar structures and randomly drawn compounds. Unmarked numbers belong to inactive results. Rule as the data show it: active = inhibition above about 30%; inactive = the rest.

Target: fMet-Leu-Phe receptor (Homo sapiens) (UniProt P21462)
Test: FPR1 fluorescent ligand binding inhibitors, primary screen, cell-based, flow cytometry, SAR analysis (AID 722)
Conditions: FPR-expressing cells, stronger effect = higher value, concentration not given here

fMet-Leu-Phe receptor (Homo sapiens), sequence (P21462 whole entry, looked up): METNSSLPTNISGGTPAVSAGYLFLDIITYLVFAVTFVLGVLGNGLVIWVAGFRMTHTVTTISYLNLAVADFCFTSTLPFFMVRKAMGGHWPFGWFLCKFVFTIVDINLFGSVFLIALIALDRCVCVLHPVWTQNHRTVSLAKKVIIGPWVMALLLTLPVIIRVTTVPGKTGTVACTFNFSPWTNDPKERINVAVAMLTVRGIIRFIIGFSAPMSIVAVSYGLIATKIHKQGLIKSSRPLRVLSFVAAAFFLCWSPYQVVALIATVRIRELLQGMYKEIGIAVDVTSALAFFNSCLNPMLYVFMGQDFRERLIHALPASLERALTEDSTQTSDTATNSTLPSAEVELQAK

Q: Cn1c(NCCO)nc2c1c(=O)n(Cc1cccc(F)c1)c(=O)n2C was tested. Which inhibition did it give?
A: 6.7%

Q: Which inhibition does the source give for CCc1cc2c(=O)c(-c3nc4ccccc4s3)c(C)oc2cc1OC(C)=O here?
A: 4%

Q: How did the inhibition turn out when Cn1c2c(c(=O)n3ncc(C(=O)O)c13)CN(Cc1ccccc1)CC2 was run?
A: -6.5%

Q: How did the inhibition turn out when COc1ccc(C2C(C(=O)c3ccco3)=C(O)C(=O)N2CCN2CCOCC2)cc1 (centres undefined) was run?
A: 2.9%

Q: How did the inhibition turn out when COc1cccc(C2/C(=C(/O)c3ccc(Cl)cc3)C(=O)C(=O)N2c2ccc(C)c(Br)c2)c1 (centres undefined) was run?
A: 0.2%

Q: Cc1onc(-c2c(Cl)cccc2Cl)c1C(=O)N1CCCC(C)C1 (centres undefined) was tested. Which inhibition did it give?
A: -2.1%

Q: For CCOC(=O)Cc1c(C)nc2c(-c3ccccc3)c(-c3ccccc3)[nH]n2c1=O, which inhibition is on record?
A: -11.4%

Q: COc1ccc(OC)c(C2/C(=C(\O)c3ccccc3)C(=O)C(=O)N2c2nc3ccccc3s2)c1 (centres undefined) was tested. Which inhibition did it give?
A: -1.7%

Q: Which inhibition does the source give for COc1ccc(N(C(=O)c2cccnc2)S(=O)(=O)c2cccs2)cc1 here?
A: 13%

Q: Which inhibition does the source give for COc1ccc(C2NC(=O)C(=O)/C2=C(\O)c2ccc(Cl)cc2)cc1 (centres undefined) here?
A: -4.8%

Q: Which inhibition does the source give for COC(=O)c1c(NC(=O)c2cccc(Br)c2)sc2c1CCCC2 here?
A: -4.7%

Q: How did the inhibition turn out when COc1cc(C2C(C(=O)c3cc4ccccc4o3)=C(O)C(=O)N2CCCN(C)C)cc(OC)c1OC (centres undefined) was run?
A: 14.6%

Q: With Cc1nc2c(-c3ccc(Cl)cc3)c[nH]n2c(=O)c1Cc1ccccc1 as the compound, how does the inhibition read?
A: -1.4%

Q: For COCCN1C(=O)C(=O)/C(=C(/O)c2ccccc2)C1c1cc(OC)ccc1OC (centres undefined), which inhibition is on record?
A: 69.8% (active)

Q: For COc1cccc(C(=O)/C=C(\Nc2sc3c(c2C#N)CCC3)C(=O)O)c1, which inhibition is on record?
A: -24.9%

Q: With CCc1cc2c(=O)c(-c3nc4ccccc4n3C)c(C)oc2c(CN2CCCCC2)c1O as the compound, how does the inhibition read?
A: -12.9%

Q: How did the inhibition turn out when COc1cccc(C2C(C(=O)c3cccs3)=C(O)C(=O)N2CCc2ccccc2)c1 (centres undefined) was run?
A: 15.8%

Q: With O=C(c1ccccc1F)N(Cc1ccco1)Cc1ccccc1F as the compound, how does the inhibition read?
A: 9.3%

Q: With Cc1ccc(CN(Cc2ccco2)C(=O)c2cccc(C)c2)cc1 as the compound, how does the inhibition read?
A: -4.5%

Q: O=C1C(=O)N(CCN2CCOCC2)C(c2cccc(Br)c2)/C1=C(\O)c1ccccc1 (centres undefined) was tested. Which inhibition did it give?
A: 1.8%

Q: How did the inhibition turn out when COc1cccc(C2C(C(C)=O)=C(O)C(=O)N2c2ccc(C)c(Br)c2)c1 (centres undefined) was run?
A: -9%

Q: COc1ccc(Oc2c(C(F)(F)F)oc3cc(OC(=O)c4c(OC)cccc4OC)ccc3c2=O)cc1 was tested. Which inhibition did it give?
A: 2.9%

Q: For Cc1nnc(N2C(=O)C(=O)/C(=C(/O)c3ccc(F)cc3)C2c2cccc(Oc3ccccc3)c2)s1 (centres undefined), which inhibition is on record?
A: -8.8%

Q: Which inhibition does the source give for COc1cccc(Oc2c(C(F)(F)F)oc3cc(O)ccc3c2=O)c1 here?
A: 9.2%

Q: With COc1ccc(/C(O)=C2/C(=O)C(=O)N(CCCn3ccnc3)C2c2cccc(OC)c2)cc1 (centres undefined) as the compound, how does the inhibition read?
A: -6.1%

Q: How did the inhibition turn out when O=C(Oc1ccc2c(=O)c(Oc3ccccc3Br)c(C(F)(F)F)oc2c1)c1cccs1 was run?
A: 37.2% (active)

Q: For CCOc1ccc(C2/C(=C(/O)c3ccccc3)C(=O)C(=O)N2CCO)cc1 (centres undefined), which inhibition is on record?
A: 1.5%

Q: How did the inhibition turn out when CCOc1ccc(C2/C(=C(/O)c3ccc(Cl)cc3)C(=O)C(=O)N2c2ccc(C)c(Br)c2)cc1 (centres undefined) was run?
A: -0.6%

Q: How did the inhibition turn out when O=C1C(=O)N(CCO)C(c2cccc(F)c2)/C1=C(/O)c1ccccc1 (centres undefined) was run?
A: -7.5%

Q: For COc1ccc(C2/C(=C(/O)c3ccccc3)C(=O)C(=O)N2CCO)c(OC)c1 (centres undefined), which inhibition is on record?
A: -12.1%

Q: Which inhibition does the source give for CCCCCCOc1cccc(N2C(=O)C(=O)/C(=C(\O)c3ccccc3)C2c2ccc(C(C)C)cc2)c1 (centres undefined) here?
A: -11.9%

Q: Which inhibition does the source give for COCCCN1C(=O)C(=O)/C(=C(/O)c2ccccc2)C1c1cc(OC)ccc1OC (centres undefined) here?
A: 11.4%

Q: For CC(C)CN1C(=O)c2ccccc2C(C(=O)N2CCCC2)C1c1cccs1 (centres undefined), which inhibition is on record?
A: 4.5%

Q: With CC(C)(C)c1ccc(C2/C(=C(\O)c3ccccc3)C(=O)C(=O)N2Cc2cccnc2)cc1 (centres undefined) as the compound, how does the inhibition read?
A: -8.3%

Q: With CCOc1ccc(/C(O)=C2\C(=O)C(=O)N(CCN3CCOCC3)C2c2ccc(Br)cc2)c(C)c1 (centres undefined) as the compound, how does the inhibition read?
A: -1.7%

Q: For Cc1oc2cc(OCC(=O)O)ccc2c(=O)c1-c1ccc2c(c1)OCCO2, which inhibition is on record?
A: 3.2%

Q: COc1ccccc1C1/C(=C(\O)c2ccc(C)cc2)C(=O)C(=O)N1Cc1cccnc1 (centres undefined) was tested. Which inhibition did it give?
A: -4.4%

Q: Which inhibition does the source give for O=C(Oc1ccc2c(=O)c(-c3ccccc3Cl)c(C(F)(F)F)oc2c1)c1cccs1 here?
A: 70% (active)

Q: How did the inhibition turn out when O=C1C(=O)N(CCO)C(c2ccc([N+](=O)[O-])cc2)/C1=C(/O)c1ccc(Cl)cc1 (centres undefined) was run?
A: -5.4%

Q: COc1ccc(C2/C(=C(\O)c3ccc(C)cc3)C(=O)C(=O)N2Cc2cccnc2)c(OC)c1 (centres undefined) was tested. Which inhibition did it give?
A: 65.6% (active)

Q: Cc1ccc(/C(O)=C2\C(=O)C(=O)NC2c2ccccc2)cc1 (centres undefined) was tested. Which inhibition did it give?
A: 0.5%

Q: Which inhibition does the source give for Cc1ccc(/C(O)=C2\C(=O)C(=O)NC2c2ccc(C)cc2)cc1 (centres undefined) here?
A: -7.7%

Q: With CCCCN(Cc1ccco1)C(=O)c1noc2c1CCCCC2 as the compound, how does the inhibition read?
A: 0.1%

Q: For CCC(C)(C(=O)NC1CCCCC1)N(C)C(=O)Cc1cccs1 (centres undefined), which inhibition is on record?
A: -25.1%

Q: For COc1ccc(C2C(C(=O)c3cccs3)=C(O)C(=O)N2CCN2CCOCC2)cc1 (centres undefined), which inhibition is on record?
A: 9.7%

Q: How did the inhibition turn out when Cc1ccc(N2C(=O)C(=O)/C(=C(\O)c3ccccc3)C2c2cccc(F)c2)cc1Br (centres undefined) was run?
A: 30.2% (active)

Q: How did the inhibition turn out when COc1ccc(C2/C(=C(/O)c3ccccc3)C(=O)C(=O)N2Cc2ccccc2)c(OC)c1 (centres undefined) was run?
A: -11%

Q: Which inhibition does the source give for O=C1NC(c2ccc(Br)cc2)/C(=C(\O)c2ccc(Cl)cc2)C1=O (centres undefined) here?
A: 46.3% (active)

Q: O=C1C(=O)N(CCCN2CCOCC2)C(c2cccnc2)/C1=C(\O)c1ccccc1 (centres undefined) was tested. Which inhibition did it give?
A: -3.2%

Q: Which inhibition does the source give for CCC(C)(C(=O)NC1CCCCC1)N(Cc1cccs1)C(C)=O (centres undefined) here?
A: 57.2% (active)

Q: How did the inhibition turn out when COc1ccc(C2C(C(=O)c3ccco3)=C(O)C(=O)N2CCN2CCOCC2)c(OC)c1 (centres undefined) was run?
A: 49.5% (active)

Q: For O=C1OC(c2ccccc2F)/C(=C(/O)c2ccccc2)C1=O (centres undefined), which inhibition is on record?
A: 2.1%

Q: With CCOC(=O)c1c(NC(=O)c2cccnc2)sc2c1CCC(C(C)(C)C)C2 (centres undefined) as the compound, how does the inhibition read?
A: -8%

Q: Which inhibition does the source give for COC(=O)c1c[nH]n2c(=O)cc(C3CCNCC3)nc12 here?
A: -1.9%

Q: With O=C(C1=C(O)C(=O)N(CCCn2ccnc2)C1c1ccc(Cl)cc1)c1cccs1 (centres undefined) as the compound, how does the inhibition read?
A: 19.5%

Q: For CCOC(=O)c1c(NC(=O)c2ccc(F)cc2)sc(C)c1C, which inhibition is on record?
A: -3.4%

Q: For CCN(C(=O)c1noc2c1CCCCC2)c1cccc(C)c1, which inhibition is on record?
A: -6.2%

Q: CC(C)c1ccc(C2/C(=C(\O)c3ccccc3)C(=O)C(=O)N2Cc2cccnc2)cc1 (centres undefined) was tested. Which inhibition did it give?
A: 40.5% (active)

Q: Cc1ccc(C)c(NC(=O)Cn2c(-c3nonc3N)nc3ccccc32)c1 was tested. Which inhibition did it give?
A: 5.3%

Q: With COc1ccc(-c2c(C(F)(F)F)oc3cc(OC(=O)c4ccco4)ccc3c2=O)cc1OC as the compound, how does the inhibition read?
A: 43.5% (active)

Q: Which inhibition does the source give for CCc1c(C)nc2c(C#N)c[nH]n2c1=O here?
A: 0.5%

Q: How did the inhibition turn out when COc1ccc(C2C(C(=O)c3cccs3)=C(O)C(=O)N2Cc2cccnc2)cc1 (centres undefined) was run?
A: -9.5%

Q: O=C1C(=O)N(Cc2cccnc2)C(c2ccc(Br)cc2)/C1=C(\O)c1ccc(F)cc1 (centres undefined) was tested. Which inhibition did it give?
A: -5.5%

Q: How did the inhibition turn out when Cn1c(NCCO)nc2c1c(=O)n(Cc1ccc(F)cc1)c(=O)n2C was run?
A: -9.2%

Q: Which inhibition does the source give for COc1ccc(Oc2c(C(F)(F)F)oc3cc(OC(=O)c4ccco4)ccc3c2=O)cc1 here?
A: 9.6%

Q: Which inhibition does the source give for Cc1ccc(C2/C(=C(/O)c3ccccc3)C(=O)C(=O)N2Cc2cccnc2)cc1 (centres undefined) here?
A: 5.2%

Q: With O=C1C(=O)N(c2cccnc2)C(c2ccccc2[N+](=O)[O-])/C1=C(/O)c1ccccc1 (centres undefined) as the compound, how does the inhibition read?
A: -2.9%

Q: How did the inhibition turn out when CCc1c(C)nc2c(-c3ccc(OC)cc3)c(C)[nH]n2c1=O was run?
A: 12.9%

Q: With O=C(C(Cc1ccccc1)N1Cc2ccccc2C1=O)N1CCCCCC1 (centres undefined) as the compound, how does the inhibition read?
A: 0.8%

Q: For CCSC1=C(C#N)C(c2ccc3c(c2)OCO3)CC(=O)N1 (centres undefined), which inhibition is on record?
A: -2.1%

Q: With Cc1ccccc1C(=O)N1C(=S)C(c2ccc(F)cc2)=NC12CCN(C)CC2 as the compound, how does the inhibition read?
A: 3.3%

Q: How did the inhibition turn out when O=C(C1=C(O)C(=O)N(c2nncs2)C1c1ccccc1F)c1cccs1 (centres undefined) was run?
A: -6.8%

Q: For CCN1CCC2(CC1)N=C(c1ccccc1)C(=S)N2C(=O)c1ccccc1, which inhibition is on record?
A: 2.1%

Q: Which inhibition does the source give for COc1ccc(C2/C(=C(\O)c3ccccc3)C(=O)C(=O)N2CCCn2ccnc2)c(OC)c1 (centres undefined) here?
A: 79.1% (active)

Q: Which inhibition does the source give for CN1C(=O)C2(/C(=C(/O)c3ccc(F)cc3)C(=O)C(=O)N2CCN2CCOCC2)c2ccccc21 (centres undefined) here?
A: -6.9%

Q: How did the inhibition turn out when COc1ccc(C2C(C(=O)c3cc4ccccc4o3)=C(O)C(=O)N2CCN(C)C)cc1OC (centres undefined) was run?
A: 66.9% (active)

Q: How did the inhibition turn out when O=C1C(=O)N(Cc2cccnc2)C(c2ccc(Cl)cc2)/C1=C(\O)c1ccccc1 (centres undefined) was run?
A: 8.1%

Q: Which inhibition does the source give for COc1ccc(OC)c(NC(=O)C(C)n2sc3ccccc3c2=O)c1 (centres undefined) here?
A: 2.2%

Q: How did the inhibition turn out when Cc1ccc(/C(O)=C2\C(=O)C(=O)N(Cc3cccnc3)C2c2ccc(Br)cc2)cc1 (centres undefined) was run?
A: 61.8% (active)

Q: Cc1ccc(/C(O)=C2\C(=O)C(=O)N(CC3CCCO3)C2c2ccc([N+](=O)[O-])cc2)cc1 (centres undefined) was tested. Which inhibition did it give?
A: -3.9%

Q: Which inhibition does the source give for COc1ccc(C2C(C(=O)c3cccs3)=C(O)C(=O)N2CCN2CCOCC2)c(OC)c1 (centres undefined) here?
A: 62% (active)

Q: Cc1cccc(C2CC(=O)NC3=C2C(=O)CC(c2cccs2)C3)c1 (centres undefined) was tested. Which inhibition did it give?
A: 33.7% (active)

Q: CCc1cc2c(=O)c(-c3nc4ccccc4[nH]3)c(C)oc2cc1OC(C)=O was tested. Which inhibition did it give?
A: -0.7%

Q: How did the inhibition turn out when COc1ccc(-c2c(C)[nH]n3c(=O)c(Cc4ccccc4)c(C)nc23)cc1 was run?
A: 6.3%

Q: O=C1C(=O)N(CCN2CCOCC2)C(c2ccc(Cl)cc2)/C1=C(\O)c1ccc(F)cc1 (centres undefined) was tested. Which inhibition did it give?
A: -8.1%

Q: Which inhibition does the source give for COc1cccc(C(=O)N(Cc2ccco2)Cc2ccccc2F)c1 here?
A: -2.3%

Q: How did the inhibition turn out when Cc1nc2c(-c3ccc(Cl)cc3)c(C(F)(F)F)[nH]n2c(=O)c1Cc1ccccc1 was run?
A: 50.1% (active)

Q: With COc1ccc(C2/C(=C(/O)c3ccccc3)C(=O)C(=O)N2c2ccc(C)c(Br)c2)c(OC)c1 (centres undefined) as the compound, how does the inhibition read?
A: -1.6%

Q: Which inhibition does the source give for CC(=O)C1=C(O)C(=O)N(CCc2c(C)[nH]c3ccccc23)C1c1cccc([N+](=O)[O-])c1 (centres undefined) here?
A: 9.3%

Q: O=C1NC(c2cccc(F)c2)/C(=C(/O)c2ccc(Br)cc2)C1=O (centres undefined) was tested. Which inhibition did it give?
A: 17%

Q: CCOC(=O)c1c(NC(=O)c2ccco2)sc(C)c1C was tested. Which inhibition did it give?
A: -1.8%

Q: With COc1cccc(N(Cc2nnc3n2CCCCC3)C(=O)Nc2ccccc2)c1 as the compound, how does the inhibition read?
A: -7.8%

Q: Which inhibition does the source give for COc1ccccc1-c1c(C(F)(F)F)oc2cc(OC(=O)N3CCOCC3)ccc2c1=O here?
A: 9.4%

Q: With O=C(c1ccccc1)N(Cc1ccco1)Cc1ccco1 as the compound, how does the inhibition read?
A: 7.4%
